These results are taken from PubChem BioAssay AID602438 (Sanford-Burnham Center for Chemical Genomics, 2012).

Hit rate of the full screen: of about 360,000 compounds, about 3,100 (0.86%) were called active. Shown is part of a subset that was picked to be rich in actives. Values without a mark were called inactive.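 How the source made its calls: active means inhibition or corrected inhibition above about 18%, plus a signal ratio from 0.5 to 1.5 (limit read from the data, passing the limit was not always enough); inactive means the rest.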

The target of the assay is Neuropilin-1 (Homo sapiens) (UniProt O14786). Kind of assay: NRP-1/CendR peptide interaction modulators – biochemical, fluorescence polarization, uHTS, primary screen (AID 602438). The settings on record: FAM-RPARPAR peptide binding to NRP-1, fluorescence polarization; at 25 µM; stronger effect = higher value. For orientation: Polarisation of emitted light reports the rotation of a fluorescent probe.
Sequence of Neuropilin-1 (Homo sapiens) (O14786 whole entry, looked up): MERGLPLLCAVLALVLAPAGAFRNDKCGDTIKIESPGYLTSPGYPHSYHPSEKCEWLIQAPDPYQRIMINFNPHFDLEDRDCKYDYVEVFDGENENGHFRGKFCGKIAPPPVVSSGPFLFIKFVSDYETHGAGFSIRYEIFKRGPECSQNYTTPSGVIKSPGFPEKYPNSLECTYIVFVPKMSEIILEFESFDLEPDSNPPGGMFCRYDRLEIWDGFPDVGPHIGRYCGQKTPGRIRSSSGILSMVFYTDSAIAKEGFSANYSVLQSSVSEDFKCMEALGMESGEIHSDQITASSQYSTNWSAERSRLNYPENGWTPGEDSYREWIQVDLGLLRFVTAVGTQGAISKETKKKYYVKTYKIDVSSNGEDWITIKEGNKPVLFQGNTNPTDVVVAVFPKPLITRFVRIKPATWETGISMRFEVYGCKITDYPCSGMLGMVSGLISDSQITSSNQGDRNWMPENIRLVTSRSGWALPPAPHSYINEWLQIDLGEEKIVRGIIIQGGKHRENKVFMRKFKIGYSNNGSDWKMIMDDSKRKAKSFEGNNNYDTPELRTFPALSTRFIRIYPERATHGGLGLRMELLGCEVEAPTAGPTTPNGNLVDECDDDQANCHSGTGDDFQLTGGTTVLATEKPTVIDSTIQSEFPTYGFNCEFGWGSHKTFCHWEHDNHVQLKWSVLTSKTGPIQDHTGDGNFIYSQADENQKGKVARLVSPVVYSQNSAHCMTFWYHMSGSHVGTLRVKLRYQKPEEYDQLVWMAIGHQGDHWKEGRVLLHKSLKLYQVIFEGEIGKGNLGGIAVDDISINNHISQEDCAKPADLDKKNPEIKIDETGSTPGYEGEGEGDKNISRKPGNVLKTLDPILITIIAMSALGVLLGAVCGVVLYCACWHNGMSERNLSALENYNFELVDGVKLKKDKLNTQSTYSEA
Take `Cc1ccc(C2=Nc3c(ccc4ccccc34)C(c3ccncc3)=NN2)cc1`: the inhibition is 25.8% (active). `CCc1cc(=O)oc2c(C)c(OCC(=O)NCCN3CCOCC3)ccc12`: the inhibition was 10.3%. Regarding `COc1ccc(NS(=O)(=O)c2ccc(C)c(C(=O)NCC(c3cccs3)N3CCOCC3)c2)cc1` (stereo not given), the inhibition was 6.2%. For `O=C(c1ccc(F)cc1)n1c(=S)nc2ccccn21` the value was -0.8%.

For the compound `Nn1c(SCC(=O)NC2CCCC2)nnc1-c1ccccc1F`, the inhibition was 6.4%. For `O=C1C=C(NCCNc2c(F)c(F)c(CO)c(F)c2F)CCC1` the value was -0.5%; for `CCOC(=O)N1CCN(C(=O)C(C)NC(=O)c2ccco2)CC1` (stereo not given), 5.9%; for `O=C(CSCc1c(F)cccc1Cl)NCC1CCCO1` (stereo not given), -9.5%.

Regarding `C=CCOc1nc2c(c(=O)n(C)c(=O)n2C)n1Cc1ccc(Cl)cc1Cl`, the inhibition was 7.1%. With `Cc1ccc(CC2CC(=O)N(c3ccc4c(c3)OCCO4)C2=O)cc1` (stereo not given), the inhibition was 4.8%. The result for `COC(=O)CCCC1=CC2=C(c3ccccc3)C(=O)C(C)(OC(=O)C3CCCC3)C(=O)C2=CN1c1ccc(OC)cc1` (stereo not given) reads -6.8%. `OC(CNC1CCCC1)COc1ccc(F)cc1` (stereo not given): the inhibition is -0.8%. On to `CCN(C[C@H]1N[C@@](CC)(C(=O)OC)[C@H]2C(=O)N(C)C(=O)[C@@H]12)C(=O)Nc1ccc(F)cc1`, for which the inhibition is 33.4% (active). The result for `C[C@H](CO)N1C[C@H](C)[C@@H](CN(C)C(=O)c2cnccn2)Oc2ncc(Br)cc2C1=O` reads 2.9%.

As for `Cc1nc2c(-c3ccc(F)cc3)c(C)nn2c(C)c1CCC(=O)N1CCN(c2ccccn2)CC1`, the inhibition was -14.2%. For `CCNC(=O)N(CC)C[C@H]1N[C@@](CC)(C(=O)OC)[C@H]2C(=O)N(Cc3ccccc3)C(=O)[C@@H]12` the value was -9.5%; for `CNS(=O)(=O)c1cccc(C(=O)NC2CCCc3ccccc32)c1` (stereo not given), -7.1%. For `Cc1ccc(C(=O)COC(=O)c2cccc(N3C(=O)c4c(C)nc5ccccc5c4C3=O)c2)cc1C` the value was -9.4%. For `CC(C)(C)NC(=O)C(=O)NCc1ccncc1` the value was -1.7%.

Regarding `COc1ccc(CCc2nc(-c3cccs3)no2)cc1`, the inhibition is -5.8%.

On to `Cc1ccc(CN(CC(=O)NC2CCCCC2)C(=O)c2csnn2)cc1`, for which the inhibition was 24.5% (active). Turning to `CCOC(=O)C1=C(c2ccccc2)NC(=O)NC1c1cc(OC)c(OC)cc1OC` (stereo not given), the inhibition is -1.4%. Consider `CC1CCCN(C(=O)c2ccc3c(c2)C(=O)N(CCC2=CCCCC2)C3=O)C1` (stereo not given), for which the inhibition was 9.2%. Turning to `Cc1c(CCO)c(=O)n(-c2ccccc2)n1S(=O)(=O)c1ccc(F)cc1`, the inhibition is -66%.

Consider `CN(C)C(=O)COC(=O)c1cccc(S(=O)(=O)N2CC3(C)CC2CC(C)(C)C3)c1` (stereo not given), for which the inhibition is 9.7%. The result for `COc1ccc(C(=O)NCc2ccc(Cl)cc2)cc1S(=O)(=O)N1CCCC1` reads 4.6%; that for `C=CCN1CCN(c2ccncc2S(=O)(=O)N2CCN(C)CC2)CC1`, 1.6%; that for `Cc1ccc(N(C(=O)c2ccc(CN3CCOCC3)o2)C(C(=O)NCCC(C)C)c2cccs2)c(C)c1` (stereo not given), 26.1% (active). For `Cc1ccc(C)c(N(CC(=O)NCc2ccco2)C(=O)CCC(=O)Nc2ccccn2)c1` the value was -4.5%.

With `COC(=O)C1CCN(CC(N)=O)CC1`, the inhibition was -10.1%. On to `Cc1cc(N2C(=O)c3ccc(C(=O)NCc4ccccc4)cc3C2=O)no1`, for which the inhibition was -12.4%. On to `O=C(CSc1nnc(-c2cccnc2)n1Cc1ccco1)c1ccc(Cl)c(Cl)c1`, for which the inhibition was -25.2%. Turning to `O=C(Cn1ncc2c3ccccc3n(Cc3ccccc3)c2c1=O)NCCCN1CCOCC1`, the inhibition is 8.8%. For `O=C(c1cccc(F)c1)N1CCN(c2ccc([N+](=O)[O-])c3cccnc23)CC1` the value was -12.9%.

For `O=C(Nc1ccc(Cl)cc1)Nc1ccc(Oc2cccnc2)nc1`, the inhibition is 3.4%. For the compound `Cc1ccc(S(=O)(=O)N2CCC(=O)N([C@H](COCc3ccccc3)C(C)C)CC2)cc1`, the inhibition was -3.6%.

On to `Cc1ccccc1NC(=O)CSc1ccc2nnc(-c3ccccn3)n2n1`, for which the inhibition was 8.8%.

Turning to `CCOC(=O)C1(C)CCCN(C(=O)c2ccc(N(C)C)cc2)C1` (stereo not given), the inhibition is -8.3%. As for `NC(=O)COc1ccccc1C(=O)NC12CC3CC(CC(C3)C1)C2`, the inhibition is -2.6%. For `COc1cccc(N(C(=O)c2ccn[nH]2)C2(C(=O)Nc3c(C)cccc3C)CCCCC2)c1` the value was 20.6% (active).

Consider `CCOC(=O)C1=CC[C@@H](c2ccncc2)N(S(=O)(=O)c2ccc(C)cc2)C1`, for which the inhibition was 13.9%. For `C/C(N)=C(\C#N)C(=O)NCCc1ccccn1` the value was -1.8%; for `O=C(COC(=O)c1cccnc1Cl)NC12CC3CC(CC(C3)C1)C2`, 8%; for `COc1ccc(CN(C)C(C)C(=O)NC2CCCc3ccccc32)cc1` (stereo not given), -9.8%. Consider `CC(C)C(C(=O)NCc1ccco1)N(CC1CCCO1)C(=O)CNS(=O)(=O)c1ccc(F)cc1` (stereo not given), for which the inhibition is 15.8%. For `CCCCc1c(-c2ccc(Br)cc2)ncn1CCc1ccccc1OC` the value was 12.7%; for `O=C(CS(=O)(=O)c1ccc(C(F)(F)F)cn1)NNC(=O)c1ccccc1`, -6.4%. For `CN(C)c1ccc2c(=O)[nH][nH]c(=O)c2c1` the value was 11.3%.

On to `CCOC(=O)C1(O)CC(C)=NN1C(=O)c1cccc(Br)c1` (stereo not given), for which the inhibition is 26.7% (active).

On to `CCc1nnc(NC(=O)CSc2nnc(COc3ccc(C#N)cc3)n2-c2ccccc2)s1`, for which the inhibition is 0.5%. The result for `COc1ccc(CNC(=O)[C@@H]2CC=C[C@@H]3CCN(C4CC4)C(=O)[C@@H]32)cc1` reads 25.5% (active); that for `Cc1cc(Cl)c2oc(C(=O)N(C)C(C)c3ccccn3)c(C)c2c1` (stereo not given), 9.3%. Turning to `COc1cc([N+](=O)[O-])ccc1NC(=S)N1CCN(c2ccccn2)CC1`, the inhibition is 32.1% (active). On to `O=C(Nc1c2c(nn1-c1ccc(F)cc1)CS(=O)C2)C12CC3CC(CC(C3)C1)C2` (stereo not given), for which the inhibition is 5.1%. `COc1cccc2c(O)cc(=O)n(C)c12`: the inhibition is 19.9% (active). As to `Cc1ccc(Cl)cc1N1CCN(C(=O)c2cccc3c(=O)c(C)c(-c4ccccc4)oc23)CC1`, the inhibition is 31% (active). Take `COc1ccc(S(=O)(=O)c2c[nH]c(=S)[nH]c2=O)cc1Cl`: the inhibition is -6%.

For the compound `O=S(=O)(c1ccccc1)c1nc(-c2ccccc2)oc1NCCCN1CCOCC1`, the inhibition is 28.7% (active). On to `CC1CCN(S(=O)(=O)c2ccc(S(=O)(=O)NCc3ccco3)cc2)CC1`, for which the inhibition was 8.7%. The result for `CC1CCCCC12NC(=O)N(CC(=O)Nc1ccc(S(=O)(=O)Nc3ncccn3)cc1)C2=O` (stereo not given) reads -8.9%; that for `O=C(COC(=O)c1ccccn1)NNC(=O)c1ccc([N+](=O)[O-])cc1`, 2.2%. The result for `COc1ccc(-c2c(C#N)cnc(C)c2C)c(O)c1OC` reads 37.9% (active); that for `CC1(C(=O)NCc2ccc3c(c2)OCO3)CCN1C(=O)Cc1cccs1` (stereo not given), 3%. On to `CCN(CC)C(=O)CSC(Nc1cccc(F)c1)=C(C#N)C#N`, for which the inhibition was -180%. The result for `CCCCN1CCNC1=S` reads -6.7%. The result for `O=C1CCN(CCCc2ccccc2)CCN1CCO` reads 5.5%; that for `Cc1nn2cc(-c3ccc(Cl)cc3)cnc2c1Br`, 4%; that for `CCN(CC)C(=O)c1nc[nH]c1C(=O)N(C)Cc1ccccc1`, 29.2% (active). Turning to `N#Cc1cccc(CN2CCC(=O)N([C@H](CO)c3ccccc3)CC2)c1`, the inhibition is 9.5%.

As to `CC(NC(=O)c1cc2cc(Cl)ccc2oc1=N)c1ccccc1` (stereo not given), the inhibition was -11%. Regarding `Cc1ccc(S(=O)(=O)N(CC(O)CN2C(=O)NC(C)(C)C2=O)c2cccc([N+](=O)[O-])c2)cc1` (stereo not given), the inhibition was 24.8% (active). For `CSc1nnnn1-c1c(C)cc(C)cc1C`, the inhibition was 9.3%. For `CCOC(=O)C1(Cc2ccccc2C(F)(F)F)CCN(C(=O)c2cc(C)n(C)n2)CC1` the value was -5.9%. Turning to `O=[N+]([O-])c1ccc(NC(=S)N2CCN(c3ccccn3)CC2)cc1`, the inhibition was 5%. `CNC(=O)N1c2ccccc2C=Cc2ccccc21`: the inhibition is 2.6%. For `C=C(C)CSc1nc(N)c2c3c(sc2n1)CCC3` the value was -0.3%; for `CC(Oc1cccc(Cl)c1)C(=O)NC1CC(C)(C)NC(C)(C)C1` (stereo not given), 24.2% (active); for `CC(C)CN(C(=O)c1cccc(S(=O)(=O)N2CCCCC2)c1)C1CCS(=O)(=O)C1` (stereo not given), -6.3%.

As for `CCN=C1S/C(=C\c2cc(Br)ccc2OCC(=O)OCC)C(=O)N1CC`, the inhibition is -10.1%. On to `COCCN1C(=O)N[C@@H](CCc2ccccc2)[C@H](C(C)=O)[C@H]1C`, for which the inhibition was 23.7% (active). In the case of `CC1C(=O)N(Cc2ccccc2)c2ccccc2N1C(=O)c1ccccc1` (stereo not given), the inhibition is 1.5%. The result for `COc1ccccc1-c1nnc2n1N=C(c1ccc(OC(F)F)c(OCC3CC3)c1)CS2` reads 18.8% (active). On to `COc1cc(OC)cc(C(=O)NC(C(=O)N2CCC2)C(C)C)c1` (stereo not given), for which the inhibition was -2.9%. Consider `O=C(O)CCCN1C(=O)C2C3c4ccccc4C(c4ccccc43)[C@@H]2C1=O` (stereo not given in full), for which the inhibition is -2%. The result for `COC(=O)c1cc(NC(=O)CN2CCC(C(N)=O)(N3CCCCC3)CC2)cc(C(=O)OC)c1` reads 20.2% (active); that for `CCC(=O)NNc1cc(=O)c2c(=O)n(C)c(=O)n(C)c2[nH]1`, 1.9%. Turning to `CC1(C)S[C@@H]2[C@H](NC(=O)COc3ccccc3)C(=O)N2C1C(=O)OCc1ccccc1` (stereo not given in full), the inhibition is 26.2% (active). Regarding `O=C(/C=C/Nc1ccccc1)c1cnc(-c2ccccc2)s1`, the inhibition is 5.7%.

With `Cc1ccc2c(c1)C1C[N+](C)(CC(=O)c3ccccc3)CCC1N2C(=O)c1ccccc1Cl` (stereo not given), the inhibition was 5.2%. On to `CC(=O)NNc1cc(=O)c2c(=O)n(C)c(=O)n(C)c2[nH]1`, for which the inhibition was 21.9% (active).

What is called inhibition is the drop in the measured response relative to a control, in per cent.
